From PubChem
An excerpt weighted towards active compounds, which were near 6.2% of everything screened.
HT1080-NT tox – kills 2HG-producing HT-1080-NT fibrosarcoma cells | Potency, µM (titrated, usually from 46.1 µM), most hits filed as cytotoxic | HT-1080-NT fibrosarcoma viability, CellTiter-Glo ATP luminescence, 48 h | AID 686970 | actives 1.6% (n = 360,000);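 also: NT is the 2HG producing partner of a matched IDH1 knockdown line; nearly all actives have a fitted effect of over 55% in size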
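Viability of the 2HG-overproducing fibrosarcoma line after 48 hours of compound exposure at 37 degrees C was determined by luminescence with CellTiter-Glo, and concentration-effect curves were then fitted and categorized.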
KB-3-1 tox – kills parental KB-3-1 adenocarcinoma cells | actives 1.4% (n = 400,000) | AID 1347075 | Potency, µM (doses to about 46.1 µM), most hits filed as cytotoxic | KB-3-1 viability, CellTiter-Glo ATP luminescence, 72 h; also: nearly all actives have a fitted effect of over 60% in size
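Parental KB-3-1 viability, qHTS format: 72 h compound exposure, 37 °C; CellTiter-Glo; media-only wells and DMSO plates as controls; concentration-effect fits on corrected data.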
KB-V1 cytotox – kills drug-selected multidrug resistant KB-V1 cells. KB-V1 MDR cells viability, CellTiter-Glo, 72 h. Potency, µM (highest dose often 46.1 µM), usual class: cytotoxic. actives 3.4% (n = 400,000); also: nearly all actives have a fitted effect of over 60% in size
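Drug-selected KB-V1 cells, grown in DMEM lacking phenol red with 10% FBS, receive compound titrations; after three days at 37 degrees C, surviving cell ATP is quantified by CellTiter-Glo luminescence and responses normalized and curve-fitted.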
S2 tox – reduces viability in counter-screen for ATXN expression inhibitors. S2 cells (HEK-293 line with an ATXN2-luciferase reporter) viability, CellTiter-Fluor protease fluorescence, 24 h. Potency, µM (highest dose often 56.7 µM), actives largely listed as cytotoxic. actives 0.49% (n = 400,000). AID 651635; also: nearly all actives have a fitted effect of over 40% in size
ATXN2 expr inh – inhibitors of ATXN2 expression. Potency, µM (highest dose often 57 µM), usual class: inhibitors. HEK-293 ATXN2-luciferase reporter, luminescence, 24 h. AID 1745845. actives 0.72% (n = 360,000); also: nearly all actives have a fitted effect of over 55% in size
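ATXN2-luciferase reporter cells (luciferase flanked by upstream and downstream ATXN2 gene portions) were treated 24 h at 37 °C with compounds at up to 57 uM. SteadyGlo luminescence gave expression; GF-AFC fluorescence gave viability.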
HT1080 IDH1KD tx – HT-1080 IDH1 knockdown cell toxicity (counter line) | Potency, µM (top dose mostly 46.1 µM), hits mostly cytotoxic | actives 2% (n = 360,000) | AID 686971 | HT-1080 IDH1 knockdown viability, ATP luminescence, 48 h
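In this qHTS, HT-1080 cells depleted of IDH1 are exposed for 48 h at 37 °C to compound titrations. Toxicity is scored from CellTiter-Glo luminescence, with DMSO as full viability and medium alone as none.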
Numbers stand for hits; – = inactive; ? = inconclusive; · = no result given; ! = not active in a repeat; [ ] = dose if it differs, or a comment. Calls follow the shape of the dose curve; as a rule, active = well fitted curve in the direction sought with a large enough effect; inconclusive = small, poorly fitted or top-dose-only effect, or another doubt; inactive = no such curve, though single readings can be large; an effect the other way counts as inactive or inconclusive.

SMILES	HT1080-NT tox	KB-3-1 tox	KB-V1 cytotox	S2 tox	ATXN2 expr inh	HT1080 IDH1KD tx
CC(=O)c1ccc(NC(=O)Cn2cc3c(n2)CCCC3)cc1	·	–	–	–	–	·
COc1ccc(S(=O)(=O)N2CCCC2CNC(=O)C(=O)Nc2cccc(F)c2)cc1 (stereo not given)	–	–	4.1µM	–	–	–
COc1cc(/C=N/NC(=O)c2cc(-c3cccc(Br)c3)nc3ccccc23)cc(OC)c1O	?	?	?	–	–	12µM
CCS(=O)(=O)N1CCC(n2c(C(F)(F)F)nc3cccnc32)CC1	·	–	–	–	–	·
Cc1cccc(C)c1OCC(=O)Nc1ccc2c(c1)OCCO2	–	23µM	?	–	–	–
c1ccc(Nc2nc(N3CCCC3)nc(N3CCOCC3)n2)cc1	·	–	–	–	–	·
Cc1cc(Cl)ccc1N=c1ssnc1Cl	?	?	–	–	–	23.1µM
CC(CC(=O)Nc1ccc2c(c1)c(=O)n(C)n2-c1ccccc1)c1ccccc1 (stereo not given)	3.7µM	4.6µM	10µM	?	–	2.9µM
c1ccc(-n2ncc3c(NCCCN4CCOCC4)ncnc32)cc1	–	–	–	·	·	–
COc1ccc(OC)c(NS(=O)(=O)c2ccc(NC(=O)c3ccc(NS(C)(=O)=O)cc3)cc2)c1	–	16µM	–	–	–	–
CCOc1ccccc1-c1noc(CSc2nnc(-c3ccccc3)n2-c2cccc(C)c2)n1	·	–	–	?	–	·
O=C(CSc1ccncc1)NCC1Cc2cccc(-c3cncnc3)c2O1 (stereo not given)	·	·	·	–	·	·
O=C(NCc1ccccc1)c1cccc(NC(=O)c2ccccc2)c1	?	23µM	–	?	?	?
N=c1c2c(-c3ccccc3)c(-c3ccccc3)n(Cc3ccco3)c2ncn1Cc1ccccc1	–	–	–	–	–	–
CCc1nc2c(OCC(=O)c3ccc(Cl)cc3Cl)cccn2c1N(C=O)Cc1ccccc1	–	–	–	?	–	–
COc1ccc(CNC[C@@H](CCCCN(C)Cc2ccc(OC)cc2)N2C[C@H](c3ccccc3)N(CCc3ccc(Cl)c(Cl)c3)C(=O)C2=O)cc1	18.4µM	–	–	·	–	23.1µM
CCOC(=O)c1cnc(Nc2nc3ccccc3o2)nc1CN1CCN(C)CC1	?	?	13µM	–	–	14.6µM
Cc1ccccc1N(CC(=O)Nc1ccccc1C(=O)NCc1ccco1)S(=O)(=O)c1ccccc1	?	23µM	–	–	–	21µM
COc1ccc(C(C)(O)c2nc(-c3ccc(OC)c(OC)c3)cs2)cc1 (stereo not given)	–	–	–	–	–	–
O=C(NCC(c1ccco1)N1CCCC1)c1cc2cc(Cl)ccc2o1 (stereo not given)	–	–	9.2µM	–	–	–
Cc1ccc(S(=O)(=O)Cc2ccc(C(=O)N3CCN(c4cc(C)ccc4C)CC3)o2)cc1	–	?	18µM	–	–	–
COc1cc(-c2noc(C)c2C#CC2(O)CCCCC2)cc(OC)c1OC	–	?	15µM!	–	–	–
COc1ccc(CCNC(=O)c2cc(-c3ccccc3)nc3ccccc23)cc1OC	·	–	23µM	?	–	·
O=C1Nc2ccc(Br)cc2C12NNc1ccccc1O2 (stereo not given)	–	?	–	25µM	?	?
Oc1ccc(CNc2ccccc2)c2cccnc12	5.8µM	?	–	–	–	?
SMILES	HT1080-NT tox	KB-3-1 tox	KB-V1 cytotox	S2 tox	ATXN2 expr inh	HT1080 IDH1KD tx
Cc1ccc2c(c1)C(c1ccc(F)cc1)N(C(=O)C(C)C)CC(=O)N2 (stereo not given)	·	–	–	–	?	·
CCOC(=O)c1c(CSC(=N)N)n(-c2ccc(Br)cc2)c2cc(Br)c(OC(C)=O)cc12	–	–	–	–	–	–
Cc1cc(NC(=O)Nc2ccc(F)cc2F)n(C)n1	?	?	–	–	?	?
CCn1c(=N)n(CC(=O)c2ccc(Cl)c(Cl)c2)c2ccccc21	?	?	16µM	–	–	23µM
CCCn1c2ccccc2c2cnn(CC(=O)NCCCN3CCCCC3)c(=O)c21	–	–	–	–	–	–
NNC(=O)C(=O)Nc1ccc(O)cc1	7.31µM	?	–	–	·	?
Cc1nonc1OCC(C)(COc1nonc1C)NC(=O)c1ccc(Cl)cc1	?	?	4.1µM	–	–	–
CCCCCCCCCCCCCCCCCCOP(=O)([O-])OC1CC[N+](C)(C)CC1	·	·	·	–	·	·
Cc1ccc2c(c1)-c1c(ssc1=S)C(C)(C)N2C(=O)CSC1=NCCS1	–	–	7.31µM	–	–	–
CCOC(=O)N(C)c1c(CC)nc2c(OCc3ccccc3OC)cccn12	–	–	?	–	?	–
CCOC(=O)c1c(C)n(-c2ccc(OC)cc2)c2ccc(O)c(CN(C)C)c12	?	?	?	?	?	20.6µM
COc1ccc(NC(=O)CN(C)C(=O)c2ccc(S(=O)(=O)N3CCOCC3)cc2)cc1	–	–	?	–	·	–
CCc1ccc(CNC(=O)c2cnc3sc4cc(OC)ccc4n3c2=O)cc1	·	–	–	·	·	·
Cc1ccn2c(Nc3ccc4c(c3)OCO4)c(-c3ccc(N(C)C)cc3)nc2c1	·	–	–	?	–	·
CC(C)c1ccc2[nH]c3c(c2c1)CCC/C3=N\NC(=O)c1ccncc1	?	?	?	·	–	?
C[C@H]1CCCCO[C@H](CN(C)C(=O)C2CCCCC2)[C@@H](C)CN([C@@H](C)CO)C(=O)c2cc(NC(=O)NC3CCCCC3)ccc2O1	–	–	?	25.1µM	–	–
Cc1cccc(C)c1OCCNC(=O)C(=O)NCc1ccco1	1.64µM	1.46µM	?	–	–	2.59µM
NC(=O)c1cccc2c1-c1ccccc1/C2=N/NC(N)=S	–	–	–	?	·	–
COc1ccccc1CNC(=O)CCCn1c(=O)c2ccccc2n(Cc2ccc(F)cc2)c1=O	·	–	–	–	–	·
CCc1ccc(C2=NNC(=Nc3cccc(S(=O)(=O)N(C)C)c3)SC2)cc1	21µM	?	?	?	?	?
COc1ccc(-c2cc3nc(-c4ccccc4)cc(N4CCN(C(C)=O)CC4)n3n2)cc1	?	–	–	?	?	16.4µM
CC(C)(C)C1CCC2(CC1)SCC(=O)N2c1ccccc1 (stereo not given)	–	–	–	–	–	–[9.24 µM]
COc1ccc(-n2ccc(-c3sc(NCc4cc(OC)c5c(c4)OCO5)nc3C)n2)cc1	·	·	·	–	·	·
Cc1c(C(=O)NCc2ccccc2Cl)sc2nc[nH]c(=O)c12	·	–	–	·	·	·
